The text below walks through data of PubChem BioAssay.

A short description of assay [1]: binders of probe aFSTL3 on microarray, primary screen, stem cell growth factor project, biochemical, small-molecule microarray, fluorescence 635/667 (AID 1064).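 Further: measures binding of the biotinylated anti-FSTL3 antibody to printed compounds.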 Conditions: higher = more signal.
Assay [2] is described as follows: binders from COS7 lysate, DM2A8 probe, primary screen, torsin A project, cell lysate, small-molecule microarray, fluorescence 635/667 (AID 1065). Particulars: higher = more signal, COS7 lysate expressing mutant human TOR1A.
The nature of assay [3]: binders of probe aFGF2 on microarray, primary screen, stem cell growth factor project, biochemical, small-molecule microarray, fluorescence 635/667 (AID 1067).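 Further: measures binding of biotinylated aFGF2 protein to printed compounds on slides; z-score merges feature fluorescence and signal-to-noise across triplicate slides.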 Conditions: higher = more signal.
Assay [4] is described as follows: binders of probe aFGF10 on microarray, primary screen, stem cell growth factor project, biochemical, small-molecule microarray, fluorescence 635/667 (AID 1071).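 Further: score merges 667 nm spot intensity and signal to noise from triplicate slides.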 Conditions: higher = more signal.
For assay [5], the target named is Neurogenic locus notch homolog protein 2 (Homo sapiens) (UniProt Q04721). Briefly: Notch2 binders on small-molecule microarrays, primary screen, biochemical, small-molecule microarray, 635 nm fluorescence, stem cell growth factors (AID 1073). Particulars: Notch2 binding, higher = more signal.
Sequence of Neurogenic locus notch homolog protein 2 (Homo sapiens) (Q04721 whole entry, looked up, canonical isoform): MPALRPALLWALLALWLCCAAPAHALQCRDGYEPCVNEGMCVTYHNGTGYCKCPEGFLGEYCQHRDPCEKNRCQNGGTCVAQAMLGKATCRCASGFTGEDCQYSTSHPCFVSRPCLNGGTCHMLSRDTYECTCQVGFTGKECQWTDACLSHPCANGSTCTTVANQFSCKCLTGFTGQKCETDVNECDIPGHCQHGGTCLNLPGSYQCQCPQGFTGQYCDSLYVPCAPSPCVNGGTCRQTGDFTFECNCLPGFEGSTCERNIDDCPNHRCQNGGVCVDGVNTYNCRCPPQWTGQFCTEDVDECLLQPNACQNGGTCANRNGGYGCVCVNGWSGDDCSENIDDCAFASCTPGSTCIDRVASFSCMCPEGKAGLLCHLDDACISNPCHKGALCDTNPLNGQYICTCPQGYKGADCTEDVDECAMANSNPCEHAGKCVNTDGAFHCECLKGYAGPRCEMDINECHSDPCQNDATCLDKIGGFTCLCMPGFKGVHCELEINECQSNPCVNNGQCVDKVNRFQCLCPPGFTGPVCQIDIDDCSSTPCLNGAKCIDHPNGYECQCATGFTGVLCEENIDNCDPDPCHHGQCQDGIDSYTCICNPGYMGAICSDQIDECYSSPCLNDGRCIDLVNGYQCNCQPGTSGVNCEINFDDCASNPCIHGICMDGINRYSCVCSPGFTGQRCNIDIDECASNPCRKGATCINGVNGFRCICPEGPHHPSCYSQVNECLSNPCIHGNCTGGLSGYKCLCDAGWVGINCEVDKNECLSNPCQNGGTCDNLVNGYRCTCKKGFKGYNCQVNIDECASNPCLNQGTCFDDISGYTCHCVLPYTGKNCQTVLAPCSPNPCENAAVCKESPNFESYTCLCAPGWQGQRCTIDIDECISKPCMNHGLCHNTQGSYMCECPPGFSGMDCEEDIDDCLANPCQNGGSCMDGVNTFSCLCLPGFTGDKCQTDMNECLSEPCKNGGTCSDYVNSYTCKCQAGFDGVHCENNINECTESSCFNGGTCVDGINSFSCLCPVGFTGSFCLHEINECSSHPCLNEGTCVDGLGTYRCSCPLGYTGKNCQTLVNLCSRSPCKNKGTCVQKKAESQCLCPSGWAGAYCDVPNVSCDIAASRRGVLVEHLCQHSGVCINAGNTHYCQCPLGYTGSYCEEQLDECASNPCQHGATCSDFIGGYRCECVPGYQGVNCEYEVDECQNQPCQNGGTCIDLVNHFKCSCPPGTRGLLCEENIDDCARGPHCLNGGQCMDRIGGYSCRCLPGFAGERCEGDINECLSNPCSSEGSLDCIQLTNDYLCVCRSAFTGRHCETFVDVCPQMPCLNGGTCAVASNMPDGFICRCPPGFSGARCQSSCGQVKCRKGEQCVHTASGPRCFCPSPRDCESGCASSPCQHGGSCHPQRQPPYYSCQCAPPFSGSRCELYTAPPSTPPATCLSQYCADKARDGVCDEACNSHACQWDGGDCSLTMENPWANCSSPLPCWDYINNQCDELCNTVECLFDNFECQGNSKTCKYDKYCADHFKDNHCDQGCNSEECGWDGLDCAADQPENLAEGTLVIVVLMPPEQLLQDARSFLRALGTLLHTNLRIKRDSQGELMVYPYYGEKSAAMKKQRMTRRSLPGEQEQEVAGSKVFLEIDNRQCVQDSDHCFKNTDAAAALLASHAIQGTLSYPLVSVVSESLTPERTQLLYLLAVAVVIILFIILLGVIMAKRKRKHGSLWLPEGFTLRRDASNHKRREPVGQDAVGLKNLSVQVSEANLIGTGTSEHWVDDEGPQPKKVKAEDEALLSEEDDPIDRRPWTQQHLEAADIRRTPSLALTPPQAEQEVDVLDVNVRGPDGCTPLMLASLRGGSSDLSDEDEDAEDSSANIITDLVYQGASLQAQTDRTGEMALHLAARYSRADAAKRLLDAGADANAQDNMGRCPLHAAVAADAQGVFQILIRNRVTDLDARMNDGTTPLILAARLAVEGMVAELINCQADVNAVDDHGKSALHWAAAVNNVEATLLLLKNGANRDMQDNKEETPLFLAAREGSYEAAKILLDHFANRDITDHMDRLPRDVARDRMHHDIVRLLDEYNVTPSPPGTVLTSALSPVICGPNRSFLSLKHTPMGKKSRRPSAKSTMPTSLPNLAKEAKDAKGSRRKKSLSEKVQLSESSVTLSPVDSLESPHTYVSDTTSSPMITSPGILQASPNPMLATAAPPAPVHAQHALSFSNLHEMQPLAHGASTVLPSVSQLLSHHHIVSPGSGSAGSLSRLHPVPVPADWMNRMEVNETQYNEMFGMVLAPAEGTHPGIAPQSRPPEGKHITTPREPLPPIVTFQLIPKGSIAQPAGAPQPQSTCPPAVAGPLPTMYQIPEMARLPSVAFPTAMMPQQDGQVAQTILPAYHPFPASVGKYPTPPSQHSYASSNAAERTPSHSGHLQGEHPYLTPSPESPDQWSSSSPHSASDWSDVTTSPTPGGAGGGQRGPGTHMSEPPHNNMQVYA
Assay [6] deals with Pro-neuregulin-1, membrane-bound isoform (Homo sapiens) (UniProt Q02297). Description: NRG1 binders on small-molecule microarrays, primary screen, psychiatric disease protein project, biochemical, small-molecule microarray, fluorescence 635/667 (AID 1075).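 Further: score combines 667 nm spot fluorescence with signal to noise.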 Conditions: NRG1 binding, 635 nm fluorescence, higher = more signal.
Sequence of Pro-neuregulin-1, membrane-bound isoform (Homo sapiens) (Q02297 whole entry, looked up, the tested form may be a part, canonical isoform): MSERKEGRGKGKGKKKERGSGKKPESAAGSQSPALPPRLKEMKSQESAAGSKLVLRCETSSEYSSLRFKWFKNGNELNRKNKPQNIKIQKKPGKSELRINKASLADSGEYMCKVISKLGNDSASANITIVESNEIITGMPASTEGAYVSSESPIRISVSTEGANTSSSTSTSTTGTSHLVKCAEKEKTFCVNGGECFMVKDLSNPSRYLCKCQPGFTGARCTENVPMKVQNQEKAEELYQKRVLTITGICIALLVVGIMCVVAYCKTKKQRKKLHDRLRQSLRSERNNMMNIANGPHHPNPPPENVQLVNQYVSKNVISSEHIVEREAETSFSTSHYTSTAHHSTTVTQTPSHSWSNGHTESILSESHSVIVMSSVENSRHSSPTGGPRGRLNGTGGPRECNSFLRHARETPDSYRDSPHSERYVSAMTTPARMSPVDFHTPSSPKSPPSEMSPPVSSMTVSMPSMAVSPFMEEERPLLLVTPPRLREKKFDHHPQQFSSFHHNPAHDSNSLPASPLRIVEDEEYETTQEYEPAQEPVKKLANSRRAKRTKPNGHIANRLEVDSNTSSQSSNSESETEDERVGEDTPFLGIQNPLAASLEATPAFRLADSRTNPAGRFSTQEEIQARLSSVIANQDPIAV
Assay [7] relates to Neuregulin-1 EGF-like domain. Description: binders of neuregulin-1 EGF-like domain, primary screen, biochemical, small-molecule microarray, 635 nm fluorescence (AID 1081).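 Further: binding of the protein to compounds printed on small-molecule microarray slides.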 Conditions: small-molecule microarray binding, higher = more signal.
Assay [8] is described as follows: FRG1 promoter luciferase signal modulators, primary screen, FRG1 inhibition for FSHD, cell-based, C2C12 myotubes, firefly/Renilla luciferase, luminescence (AID 1084). Conditions: higher = more signal, called active from +8 up or from −8 down.
Assay [9] in a line: binders of probe aFST on microarray, primary screen, stem cell growth factor project, biochemical, small-molecule microarray, fluorescence 635/667 (AID 1086).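 Further: score merges 667 nm fluorescence with signal-to-noise of each printed compound spot.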 Particulars: higher = more signal.
Assay [10] is described as follows: binders of probe aHhip on microarray, primary screen, stem cell growth factor project, biochemical, small-molecule microarray, fluorescence 635/667 (AID 1087).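 Further: score merges spot fluorescence at 667nm with spot signal to noise ratio.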 Conditions: higher = more signal.
For assay [11], the system named is PRMT1 (protein arginine N-methyltransferase 1). Description: PRMT1 binders on small-molecule microarrays, primary screen, biochemical, small-molecule microarray, 635 nm fluorescence (AID 1088).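 Further: binding of Prmt1 protein to compounds spotted on small-molecule microarray slides.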 Conditions: small-molecule microarray binding, higher = more signal.
A short description of assay [12]: yeast growth modulation, basal conditions, primary screen, YJM789 clinical isolate, OD600, 24 h (AID 1089).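 Further: growth of clinical yeast isolate S. cerevisiae YJM 789 seeded 1000 cells per well; test concentration not given here.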 Conditions: S. cerevisiae YJM789 growth, higher = more signal, called active from +8 up or from −8 down.
The nature of assay [13]: fission yeast growth modulation, primary screen, strain 972, OD600, 24 h, no modulator (AID 1090).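 Further: basal condition with compound alone and no growth modifier present; test concentration not given here.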 Conditions: S. pombe 972 growth, higher = more signal, called active from +8 up or from −8 down.
A short description of assay [14]: S. cerevisiae growth modulation with rapamycin, primary screen, strain BY4716, OD600, 96 h (AID 1091). Further: test concentration not given here. Particulars: higher = more signal, called active from +8 up or from −8 down.
Assay [15] concerns the target Torsin-1A-interacting protein 2 (Homo sapiens) (UniProt Q8NFQ8). Description: LULL1 binders on small-molecule microarray, primary screen, cell lysate, human LULL1 lysate, 635/667 nm fluorescence (AID 1092).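 Further: score merges per-feature 667 nm fluorescence with signal-to-noise.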 Conditions: hLULL1 lysate binding, 635 nm fluorescence, higher = more signal.
Assay [16] can be described thus: E. coli growth modulation, two-sided OD650, primary screen, E. coli filamentation project, strain DRC41, 24 h (AID 1093).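 Further: MC1000 strain lacking acrAB efflux and sulA so SOS filamentation is blocked; test concentration not given here.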 Conditions: OD650, 24 h, higher = more signal, called active from +8 up or from −8 down.
The nature of assay [17]: small-molecule microarray binders of probe aLefty2, primary screen, biochemical, biotinylated probe, 635/667 nm fluorescence (AID 1094).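 Further: score merges spot fluorescence near 667 nm with spot signal-to-noise ratio.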 Particulars: higher = more signal.
Assay [18] concerns Noggin (protein binding on small-molecule microarray). Description: Noggin binders on small-molecule microarray, primary screen, biochemical, 635/667 nm fluorescence (AID 1095).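 Further: score merges 667 nm feature fluorescence with signal to noise over triplicate slides.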 Conditions: 635 nm fluorescence, higher = more signal.
The target of assay [19] is Neurogenic locus notch homolog protein 3 (Homo sapiens) (UniProt Q9UM47). Description: NOTCH3 binders on small-molecule microarray, primary screen, biochemical, 635/667 nm fluorescence (AID 1096). Particulars: NOTCH3 binding, 635 nm fluorescence, higher = more signal.
A short description of assay [20]: small-molecule microarray binders of probe aEGFR, primary screen, biochemical, biotinylated probe, 635/667 nm fluorescence (AID 1097).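 Further: probe is a biotinylated anti-EGFR antibody binding compounds printed on slides; score combines fluorescence near 667 nm and signal to noise of each spot.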 Conditions: higher = more signal.

Activity calls are given as the source filed them.

Sequence of Torsin-1A-interacting protein 2 (Homo sapiens) (Q8NFQ8 whole entry, looked up): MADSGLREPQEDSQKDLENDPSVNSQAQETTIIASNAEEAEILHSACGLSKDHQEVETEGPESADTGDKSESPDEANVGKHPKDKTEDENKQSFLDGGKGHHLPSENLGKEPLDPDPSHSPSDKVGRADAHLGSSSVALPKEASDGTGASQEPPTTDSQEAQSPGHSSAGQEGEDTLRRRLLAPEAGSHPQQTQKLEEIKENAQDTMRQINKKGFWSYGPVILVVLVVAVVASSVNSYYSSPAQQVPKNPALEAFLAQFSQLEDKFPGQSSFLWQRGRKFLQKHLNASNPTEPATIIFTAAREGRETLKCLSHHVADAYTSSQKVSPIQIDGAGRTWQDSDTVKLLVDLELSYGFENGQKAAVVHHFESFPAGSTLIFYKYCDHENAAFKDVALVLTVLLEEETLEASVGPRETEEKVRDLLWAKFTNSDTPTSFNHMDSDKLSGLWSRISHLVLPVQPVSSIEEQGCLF

On to `COC(=O)[C@@]1(Cc2ccc(OC)cc2)[C@H]2c3cc(C(=O)N(C)C)n(Cc4cc(C)n(C)n4)c3C[C@H]2CN1C(=O)c1ccccc1`, for which the composite z-score was determined as 0.223 in assay [1]; 0.221 in assay [2]; 0.468 in [3]; 1.26 in assay [4]; 1.33 in assay [5]; 1.92 in assay [6]. Further, the composite z-score in [7] was 1.31; in [9], 0.732; in assay [10], 0.309; in assay [11], 0.847; in [15], 3.99; in [17] it was 0.14. Besides, the composite z-score is 0.119 in assay [18], 0.598 in assay [19] and 0.0423 in assay [20]. Besides, the z-score in [8] was 2 (inactive); in assay [12], 0.296 (inactive); in assay [13], 0.134 (inactive); in [14], 0.562 (inactive); in assay [16], -1.13 (inactive).

Regarding `C/C=C/[C@@H](CCn1cc([C@H](O)c2ccccc2)nn1)[Si](C)(C)c1ccc(OC)cc1`, the composite z-score in assay [1] was 0.683; in assay [2] it was 1.28; in [3] it was -0.0462; in [4] it was -0.135; in assay [5] it was -1.5; in assay [6], 1.29. In addition, the composite z-score in assay [7] is 0.96; in assay [9], -1.12; in assay [10], -0.236; in assay [11], 1.03; in assay [15], 1.33; in assay [17] it was -0.171. The results for the composite z-score in assay [18], in assay [19] and in assay [20] were -0.385, -0.498 and -0.298, respectively. The z-score in assay [8] was -1.41 (inactive); in assay [12], -2.41 (inactive); in assay [13] it was -0.143 (inactive); in assay [14], -0.0906 (inactive); in assay [16] it was 1.43 (inactive).

Regarding `COCC1=C([C@H](O)CCc2ccccc2)[C@H](CO)[C@@H]2C(=O)N(C)C(=O)[C@@H]2C1`, the composite z-score is -0.479 in [1]; 0.24 in [2]; -0.235 in [3]; 0.367 in [4]; 0.396 in assay [5]; 0.378 in [6]. Also, the composite z-score is 0.15 in assay [7]; -0.0346 in [9]; -0.226 in assay [10]; 0.267 in [11]; 0.258 in assay [15]; -0.184 in [17]. Further, the composite z-score in assay [18] was 0.396; in [19], -0.351; in assay [20], -0.106. For the same molecule, the z-score in assay [8] was -2.22 (inactive); in [12], 0.119 (inactive); in [13], -0.551 (inactive); in [14], 0.165 (inactive); in assay [16], 1.99 (inactive).

`CCCN1C(=O)[C@@]2(Cc3ccccc3)N=C(c3ccc(OCCCO)cc3)O[C@H]2c2ccccc21`: the composite z-score in assay [1] is -0.0679; in assay [2], 0.802; in assay [3], -0.047; in [4], 0.186; in [5], 0.498; in assay [6], 0.602. For the same molecule, the composite z-score in assay [7] was 1.12; in assay [9], -0.0754; in [10] it was -0.0573; in assay [11] it was 1.54; in [15] it was 3.13; in [17] it was 0.152. Besides, the composite z-score in [18] was 1.29; in [19], 1.05; in [20] it was -0.0976. The z-score in assay [8] is -1.25 (inactive); in assay [12], -1.46 (inactive); in [13], -4.12 (inactive); in assay [14] it was 1.52 (inactive); in [16], 1.09 (inactive).

In the case of `N#Cc1ccc(NN2C(C(O)c3ccco3)C=CC3C(=O)N(c4ccccc4)C(=O)C32)cc1` (stereo not given), the composite z-score in assay [1] is 0.188; in assay [2], -0.0615; in assay [3], -0.0133; in assay [4], 0.758; in assay [5] it was 0.54; in [6] it was 0.989. Besides, the composite z-score in [7] is 0.754; in assay [9], 0.39; in assay [10], -0.249; in [11], 0.327; in [15], 2.41; in [17], 0.0815. Besides, the values for the composite z-score in [18], in assay [19] and in assay [20] were -0.0593, 0.591 and -0.0411, respectively. Further, the z-score in assay [8] is 0.768 (inactive); in [12], 0.0011 (inactive); in [13] it was 0.376 (inactive); in assay [14] it was 1.7 (inactive); in assay [16], -3.5 (inactive).

As for `COCCOC(=O)N1C(=O)[C@@]2(c3cc(C#CC4(O)CCCCCC4)ccc31)[C@H](C(=O)N1CCN(c3ncccn3)CC1)[C@H]1C(=O)O[C@H](c3ccccc3)[C@H](c3ccccc3)N1[C@@H]2c1ccc(O)cc1`, the composite z-score is -0.238 in [1]; 0.413 in assay [2]; 0.0228 in assay [3]; 0.806 in assay [4]; 0.372 in assay [5]; 0.438 in assay [6]. Besides, the composite z-score in [7] is 1.22; in assay [9], -0.123; in assay [10] it was -0.0618; in assay [11], 1.47; in assay [15], 2.54; in assay [17] it was -0.172. The composite z-score in assay [18] is 0.287; in assay [19] it was 0.546; in assay [20], -0.158. For the same molecule, the z-score is -0.617 (inactive) in assay [8]; 1.79 (inactive) in assay [12]; -0.885 (inactive) in assay [13]; 2.83 (inactive) in assay [14]; 1.31 (inactive) in assay [16].

As to `OCc1ccc(-c2cc[n+](Cc3cccc(OC(F)(F)F)c3)cc2)cc1`, the composite z-score in assay [1] is 0.253; in assay [2], 0.502; in assay [3] it was -0.0887; in [4], -0.0076; in assay [5], 1.4; in [6], 1.48. Also, the composite z-score in [7] was 0.946; in assay [9], 0.597; in assay [10] it was -0.0994; in assay [11], 1.26; in [15], 1.99; in assay [17], 0.353. Also, the composite z-score in assay [18] is 0.876; in [19], 1.05; in [20] it was -0.0016. Moreover, the z-score was 1.41 (inactive) in [8]; -1.54 (inactive) in assay [12]; -19.5 (active) in assay [13]; 5.75 (inactive) in assay [14]; 0.261 (inactive) in assay [16].

As to `CC(C)[Si](C#C[Si](C(C)C)(C(C)C)C(C)C)(O[C@H](C)c1cn(Cc2cccc(Cl)c2)nn1)C(C)C`, the composite z-score in assay [1] was -0.333; in [2] it was -0.0681; in [3], -0.123; in assay [4], 0.316; in [5] it was 0.496; in [6], 0.528. Besides, the composite z-score is 0.94 in assay [7]; 0.323 in assay [9]; -0.0994 in assay [10]; 1.36 in assay [11]; 1.04 in assay [15]; -0.148 in assay [17]. Further, the composite z-score in assay [18] came to 0.52; in assay [19], 0.902; in assay [20], 0.0192. Moreover, the z-score in [8] is -1.14 (inactive); in assay [12], 0.487 (inactive); in [13], 0.115 (inactive); in assay [14] it was -0.318 (inactive); in [16], 2.18 (inactive).

For the molecule `O=C(NCc1ccccc1)[C@]1(Cc2ccccc2)N=C(c2ccc(OCCCO)cc2)O[C@@H]1c1ccccc1`, the composite z-score in assay [1] was 0.78; in assay [2] it was -0.136; in [3], -0.0499; in assay [4] it was 0.885; in assay [5], 1.46; in assay [6] it was 1.31. For the same molecule, the composite z-score in assay [7] amounted to 0.93; in assay [9], 0.662; in assay [10], 0.0024; in assay [11] it was 0.882; in [15], 2.68; in [17], 0.0609. For the same molecule, the figures for the composite z-score in assay [18], in [19] and in [20] were -0.102, 0.256 and 0.676, respectively. Also, the z-score in [8] was -2.57 (inactive); in [12], 1.83 (inactive); in [13], 1.26 (inactive); in assay [14] it was 18.9 (active); in [16] it was -1.26 (inactive).

Consider `CCCCCCCCCCC(O)C1C=CC2C(=O)NC(=O)C2N1Nc1ccccn1` (stereo not given), for which the composite z-score in assay [1] was 0.444; in assay [2], -1.14; in [3], -0.0899; in assay [4], -0.417; in assay [5], 0.439; in assay [6] it was 1. For the same molecule, the composite z-score in assay [7] was 0.852; in [9] it was 0.0124; in assay [10], -0.236; in assay [11], -0.19; in [15] it was 1.78; in [17] it was -0.0654. Also, the composite z-score in assay [18] was -0.894; in assay [19], 0.243; in [20], -0.14. For the same molecule, the z-score in assay [8] is 1.06 (inactive); in [12], -20 (active); in assay [13] it was -16.2 (active); in assay [14], -2.6 (inactive); in [16], -15.5 (active).
